According to PubChem BioAssay AID977607 (Broad Institute, 2014):
About 460 (31%) of roughly 1,500 compounds were called active. Inconclusive results (about 1%) are left out.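 How the source made its calls: active means curve reaches 40% activation over neutral controls at an AC40 no higher than the top valid tested concentration; inconclusive means no clear call, values can overlap the other calls; inactive means signal moving opposite to the expected increase, and the rest.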 These entries were drawn from the full list. Results with a measured potency or affinity are listed apart.

Test: activators of glucose-dependent insulin secretion, dose response, cell-based, INS-1E, Gaussia luciferase, luminescence, cherry-pick, set 2 (AID 977607);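 further: 0% = median of the plate neutral control wells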
Conditions: INS-1E GLuc insulin secretion reporter, 2-3 h, hits give high values; at 35 µM, 100% = signal doubled over neutral wells unless noted

Max activation, inactive:
COc1ccc(C(=O)c2sc(Nc3ccccc3)nc2N)cc1OC 39.1% [at 3.8 µM, 100% = signal doubled over neutral wells]
CC(C)COC(=O)N1C[C@H](O)C[C@H]1C(=O)Nc1ccc(Cl)cc1 -12.6% [at 0.015 µM, 100% = signal doubled over neutral wells]
Cc1ccc(-c2nc3c(=O)n(C)c4ccccc4c3o2)cc1 27.7% [at 0.42 µM, 100% = signal doubled over neutral wells]
O=C(Nc1ccc(NC(=O)c2cccs2)cc1)c1ccc2c(c1)OCO2 -18.9% [at 3.8 µM, 100% = signal doubled over neutral wells]
O=C(Nc1ccc2oc(-c3cccnc3)nc2c1)c1ccc2c(c1)OCCO2 21%
CN1CCCCCC1C(=O)N1CCC(N2CCC(C(=O)N3CCOCC3)CC2)CC1 (stereo not drawn) -16.3%
O=C(Nc1nnc(-c2ccc(F)cc2)s1)C1CCN(S(=O)(=O)c2ccc(Cl)cc2)CC1 18.7%
CCOC(=O)c1ccc(S(=O)(=O)N2CCC(C(=O)Nc3nnc(C)o3)CC2)cc1 -12.8% [at 0.0016 µM, 100% = signal doubled over neutral wells]
COc1ccccc1N(CC(=O)NCC1CCCO1)C(=O)CNS(=O)(=O)c1ccc(Cl)cc1 (stereo not drawn) -20% [at 0.42 µM, 100% = signal doubled over neutral wells]
Fc1ccccc1-c1nnc2ccc3ccccc3n12 -19.8% [at 0.135 µM, 100% = signal doubled over neutral wells]
C[C@@H]1CN([C@H](C)CO)C(=O)CCCn2nncc2CO[C@H]1CN(C)C(=O)Nc1ccnc(N2CCOCC2)c1 -14% [at 0.015 µM, 100% = signal doubled over neutral wells]
COc1ccc(NC(=O)C2(c3ccc(NC(=O)c4ccc(OC)cc4)cc3)CCCC2)cc1 -18.4% [at 0.005 µM, 100% = signal doubled over neutral wells]
COc1ccc(C(=O)Nc2ccccc2C(=O)NCC2CCCO2)cc1 (stereo not drawn) 6.34%
COc1ccc(CCN2CC(=O)NC(=O)C2)cc1OC -13.9% [at 3.8 µM, 100% = signal doubled over neutral wells]
CCN(c1ccccc1)c1nc(Cl)nc2c1cnn2C 28.8%
COCc1ccc(C(=O)NC2CCSc3ccccc32)cc1 (stereo not drawn) -17.7%
COc1ccc(-c2ccc(=O)n(CC(=O)NC3CCc4ccccc43)n2)cc1OC (stereo not drawn) 20.7% [at 11 µM, 100% = signal doubled over neutral wells]
CCCc1cc(=O)oc2cc(C)cc(OCC(=O)Nc3ccc(S(N)(=O)=O)cc3)c12 24.1% [at 1.2 µM, 100% = signal doubled over neutral wells]
Cn1c(=O)c(=O)n(C)c2cc(S(=O)(=O)N3CCN(c4ccc(F)cc4)CC3)ccc21 -17.9% [at 0.046 µM, 100% = signal doubled over neutral wells]
CSc1ccc2nnc(-c3cccc(F)c3)n2n1 16.4%
COc1cccc(-c2cc(C(F)(F)F)nc(-n3cncn3)n2)c1 -20.7%
CC(C)CC#Cc1ccc([C@H]2[C@H]3CN(C(=O)c4cnccn4)CC(=O)N3[C@H]2CO)cc1 35.4% [at 0.015 µM, 100% = signal doubled over neutral wells]
CCN(Cc1ccncc1)C(=O)c1cccc(S(=O)(=O)N2CCCCC2)c1 -18% [at 1.2 µM, 100% = signal doubled over neutral wells]
COc1ccccc1CNC(=O)CCS(=O)(=O)Cc1ccc(C)cc1 -17.3%
Cc1ccc(NC2c3ncccc3C(=O)N2C2CCCCC2)cc1 (stereo not drawn) 28.1%
COc1ccc(C2=Nn3c(nnc3-c3ccccc3OC)SC2)cc1OCC1CC1 -35.7%
COc1ccc(-c2nnc(-c3cccs3)o2)cc1OC 29.4%
COc1ccc(C2=Nn3c(nnc3-c3ccccc3OC)SC2)cc1OC1CCOC1 (stereo not drawn) 43.3% [at 1.2 µM, 100% = signal doubled over neutral wells]
COc1ccc(C(O)c2nccc3cc(OC)c(OC)cc23)cc1OC (stereo not drawn) 44.3% [at 3.8 µM, 100% = signal doubled over neutral wells]
COc1ccc(CO/N=C/c2c(C)[nH]c(=O)[nH]c2=O)cc1 16.7%
COC(=O)C1C(=O)NC(SC)=C(C#N)C1c1ccccc1 (stereo not drawn) -22.6% [at 0.015 µM, 100% = signal doubled over neutral wells]
O=C1N(c2ccccc2)c2ccccc2[C@]12C[C@H](O)CO2 -20.7% [at 0.135 µM, 100% = signal doubled over neutral wells]
O=C(COc1ccc(Cl)cc1)NCCS(=O)(=O)N1CCN(c2ccccc2F)CC1 -18.1% [at 0.135 µM, 100% = signal doubled over neutral wells]
COc1ccc(OC)c(C2=Nn3c(nnc3-c3ccncc3)SC2)c1 12.7%
C[C@@H]1O[C@H](C2CCCC2)CC2=C1C(=O)OC(C)(C)O2 18% [at 1.2 µM, 100% = signal doubled over neutral wells]
CC[C@@H]1CC2=C(C(=O)OC(C)(C)O2)[C@H](c2ccc(F)cc2)O1 23.8% [at 3.8 µM, 100% = signal doubled over neutral wells]
C=CCNc1nc(Cl)nc(Nc2ccc(OC)cc2)n1 50.7%
CCOc1cc(/C=C(\CC(=O)O)c2nc3ccccc3s2)ccc1OC -15% [at 0.005 µM, 100% = signal doubled over neutral wells]
